According to PubChem BioAssay (Tox21):
Values joined by “and” are separate entries in the source; they are usually repeats but may differ in a detail not shown here. Equal values may be shown once. Records with an inconclusive call do not appear. The source holds several records for some structures; these can differ, active in one and inactive in another. Active and inactive are the calls of the source. Calls come from the whole dose curve; as a rule, active = well fitted curve in the direction sought with a large enough effect in the repeat runs; inconclusive = weak or mixed curves; inactive = no such curve, though single readings can be large; an effect the other way counts as inactive or inconclusive.

What was measured:
[1] = qHTS RealTime-Glo MT Cell Viability Assay in HepG2 cells - 40 hour (AID 1224870); note: nearly all actives have a fitted effect of over 50% in size
Method in brief: (§1)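 HepG2 cells mixed with RealTime-Glo MT reagents (NanoLuc plus cell-permeant prosubstrate) were seeded at 600 cells/well, incubated 5 h at 37 C/5% CO2, then pinned with compounds in DMSO; nonlytic luminescence tracked viability during 40 h treatment.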

[2] = qHTS RealTime-Glo MT Cell Viability Assay in HEK293 cells - 16 hour (AID 1224872); note: top concentration of the series differs between compounds; nearly all actives have a fitted effect of over 50% in size
Method in brief: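 HEK293 cells were seeded at 600 cells/well together with NanoLuc luciferase and cell-permeant prosubstrate, preincubated 5 h at 37 C/5% CO2, then given compound in DMSO by pintool. Luminescence from viable-cell prosubstrate reduction was read repeatedly over 40 h.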

[3] = qHTS RealTime-Glo MT Cell Viability Assay in HepG2 cells - 8 hour (AID 1224873); note: nearly all actives have a fitted effect of over 55% in size
Method in brief: as §1

[4] = qHTS RealTime-Glo MT Cell Viability Assay in HEK293 cells - 40 hour (AID 1224874); settings: RealTime-Glo luminescence; max response: stronger effect = lower value; note: nearly all actives have a fitted effect of over 50% in size; note: potency is the fitted concentration of half-maximal effect
Method in brief: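 Cells were seeded together with NanoLuc luciferase and a prosubstrate that viable cells reduce to a luciferase substrate. After a 5 h incubation at 37 C/5% CO2, compounds were added and luminescence was measured repeatedly during 40 h of treatment.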

[5] = A CellTox Green Cytotoxicity Assay to monitor cytotoxicity in HEK293 cells - 24 hour (AID 1224875); note: series mostly up to about 77 µM; nearly all actives have a fitted effect of over 45% in size
Method in brief: (§2)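 Nonlytic real-time cytotoxicity: HEK293 + CellTox Green reagent plated, 5 h preincubation, pintool compound addition (23 nL in DMSO), 37 C for 40 h, fluorescence measured at successive time points.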

[6] = A CellTox Green Cytotoxicity Assay to monitor cytotoxicity in HepG2 cells - 16 hour (AID 1224876); note: nearly all actives have a fitted effect of over 45% in size; note: potency is the fitted concentration of half-maximal effect
Method in brief: (§3)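 Read-out is fluorescence of a cyanine dye excluded from live cells that stains DNA of dead HepG2 cells, with signal proportional to cytotoxicity. Plates were read at 0, 8, 16, 24, 32 and 40 h after compound addition.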

[7] = qHTS RealTime-Glo MT Cell Viability Assay in HepG2 cells - 32 hour (AID 1224877); note: nearly all actives have a fitted effect of over 55% in size
Method in brief: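 HepG2 cells were seeded at 600 cells/well together with NanoLuc luciferase and a cell-permeant prosubstrate, preincubated 5 h at 37 C/5% CO2, then pin-dosed with compounds in DMSO. Nonlytic luminescence from viable cells was read at each time point.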

[8] = A CellTox Green Cytotoxicity Assay to monitor cytotoxicity in HepG2 cells - 24 hour (AID 1224878); note: nearly all actives have a fitted effect of over 45% in size; note: potency is the fitted concentration of half-maximal effect
Method in brief: as §3

[9] = A CellTox Green Cytotoxicity Assay to monitor cytotoxicity in HepG2 cells - 40 hour (AID 1224879); note: nearly all actives have a fitted effect of over 40% in size; note: potency is the fitted concentration of half-maximal effect
Method in brief: as §3

[10] = A CellTox Green Cytotoxicity Assay to monitor cytotoxicity in HEK293 cells - 40 hour (AID 1224871); note: nearly all actives have a fitted effect of over 45% in size
Method in brief: as §2
% is set by controls: 0 for no effect and ±100 for the full control effect.

COC(=O)CCSCCC(=O)OC
inactive: Potency [1] | Potency [2] | Potency [3] | max response [4] 0.851% | Potency [5] | Potency [6] | Potency [7] | Potency [8] | Potency [9]

ClC(Cl)(Br)Br
inactive: Potency [1] | Potency [10] | Potency [3] | max response [4] -1.43% | Potency [6] | Potency [7] | Potency [8] | Potency [9]

NC(=O)COCCN1CCN(C(c2ccccc2)c2ccc(Cl)cc2)CC1 (configuration not stated)
inactive: Potency [1] | Potency [10] | max response [4] 4.08% | Potency [5] | Potency [6] | Potency [7] | Potency [8] | Potency [9]

Cn1cc(S(C)=O)c(=O)c2ccc(F)cc21 (configuration not stated)
inactive: Potency [1] | Potency [10] | Potency [3] | Potency [6] | Potency [7] | Potency [8] | Potency [9]

CCSC(=O)N(CC(C)C)CC(C)C
inactive: Potency [1] | Potency [10] | Potency [5] | Potency [6] | Potency [7] | Potency [8] | Potency [9]

C=C[Si](OC(=C)C)(OC(=C)C)OC(=C)C
inactive: Potency [1] | Potency [10] | Potency [3] | max response [4] 13.4% | Potency [5] | Potency [7] | Potency [8] | Potency [9]

N=C(N)c1ccccc1
inactive: Potency [1] | Potency [2] | Potency [3] | max response [4] -0.53% | Potency [5] | Potency [6] | Potency [7] | Potency [8] | Potency [9]

CCOc1ccc(C(=O)OCCN(CC)CC)cc1
inactive: Potency [1] | Potency [10] | Potency [3] | max response [4] 4.37% | Potency [6] | Potency [7] | Potency [8] | Potency [9]

NC(=O)c1cn(Cc2c(F)cccc2F)nn1
inactive: Potency [1] | Potency [10] | Potency [3] | max response [4] 4.6% | Potency [5] | Potency [6] | Potency [7] | Potency [8] | Potency [9]

COc1ccc2c(c1)c(CC(=O)OCC(=O)O)c(C)n2C(=O)c1ccc(Cl)cc1
inactive: Potency [1] | Potency [10] | Potency [3] | max response [4] 5.11% | Potency [5] | Potency [6] | Potency [7] | Potency [8] | Potency [9]

CCOC(=O)CCC(C)=O
inactive: Potency [1] | Potency [10] | Potency [3] | max response [4] -9.25% | Potency [5] | Potency [6] | Potency [7] | Potency [8] | Potency [9]

CC(NC(CCc1ccccc1)C(=O)O)C(=O)N1C(=O)N(C)CC1C(=O)O (configuration not stated)
inactive: Potency [1] | Potency [2] | Potency [3] | max response [4] -1.88% | Potency [6] | Potency [7] | Potency [8] | Potency [9]

CC(C(=O)O)c1ccc(CC2CCCC2=O)cc1 (configuration not stated)
inactive: Potency [1] | Potency [2] | Potency [3] | Potency [5] | Potency [6] | Potency [7] | Potency [8] | Potency [9]

Cc1nc2c([nH]1)c(=O)n(C)c(=O)n2Cc1ccco1
inactive: Potency [1] | Potency [3] | Potency [5] | Potency [6] | Potency [7] | Potency [8] | Potency [9]

c1ccc(CC2=NCCN2)cc1
inactive: Potency [1] | Potency [3] | max response [4] -5.85% | Potency [5] | Potency [6] | Potency [7] | Potency [8] | Potency [9]

COCCCOCCCOC
inactive: Potency [1] | Potency [2] | Potency [3] | max response [4] 6.62% | Potency [6] | Potency [7]

Nc1c2c(nc3ccccc13)CCCC2O (configuration not stated)
inactive: Potency [1] | Potency [2] | Potency [3] | Potency [5] | Potency [6] | Potency [7] | Potency [8] | Potency [9]

O=C1CC2CC1C1CCCC21 (configuration not stated)
inactive: Potency [1] | Potency [2] | Potency [3] | max response [4] -4.86% | Potency [6] | Potency [7] | Potency [8] | Potency [9]

O=C(c1ccccc1)C1CCCCC1
active: Potency [6] 43.6 µM | Potency [8] 49 µM | Potency [9] 49 µM
inactive: Potency [1] | Potency [2] | Potency [3] | max response [4] -10.1% | Potency [7]

O=C(CCCN1CCN(c2ccccn2)CC1)c1ccc(F)cc1
inactive: Potency [1] | Potency [5] | Potency [6] | Potency [7] | Potency [8] | Potency [9]

N[C@@H](C(=O)N[C@@H]1C(=O)N2C(C(=O)O)=C(Cl)CS[C@H]12)c1ccccc1
inactive: activity change, negative = cytotoxic [1] 0.227% [at 6.97 µM] | viability change, negative = cytotoxic [3] 3.66% [at 6.97 µM] | max response [4] 6.7% | activity change [5] 0.0795% [at 6.97 µM, stronger effect = higher value] | cytotoxicity increase [6] -14% [at 6.97 µM] | activity change, negative = cytotoxic [7] 1.49% [at 6.97 µM] | cytotoxicity [8] -20.4% [at 6.97 µM] | cytotoxicity increase [9] -14.3% [at 6.97 µM]

O=C(O)c1ccccc1OP(=O)(O)O
inactive: Potency [1] | Potency [2] | Potency [3] | Potency [5] | Potency [6] | Potency [7] | Potency [8] | Potency [9]

Nc1nc2c(ncn2COC(CO)CO)c(=O)[nH]1
inactive: Potency [10] | Potency [5] | Potency [6] | Potency [8] | Potency [9]

CCCCC/C=C\CCC=O
inactive: Potency [1] | Potency [2] | max response [4] 1.73% | Potency [5] | Potency [6] | Potency [7] | Potency [8] | Potency [9]

C/C=C(\C)C#N
inactive: Potency [1] | Potency [2] | Potency [3] | max response [4] -3.01% | Potency [6] | Potency [7] | Potency [8] | Potency [9]

Nc1cc(=O)[nH]c(N)n1
inactive: Potency [1] | Potency [2] | Potency [3] | Potency [5] | Potency [6] | Potency [7] | Potency [8] | Potency [9]

C[C@H]1C[C@@H](O)CC(C)(C)C1
inactive: Potency [1] | Potency [2] | Potency [3] | max response [4] -10.6% | Potency [6] | Potency [7] | Potency [8] | Potency [9]

CC(C)(c1ccc(O)cc1)c1ccc(O)cc1
active: Potency [4] 48 µM
inactive: Potency [1] | Potency [3] | Potency [5] | Potency [6] | Potency [7] | Potency [8] | Potency [9]

O=C(O)CNC(=O)c1ccc([N+](=O)[O-])cc1
inactive: Potency [1] | Potency [3] | max response [4] -0.136% | Potency [6] | Potency [7] | Potency [8] | Potency [9]

CC1=CC(C)C(C=O)CC1 (configuration not stated)
inactive: Potency [1] | Potency [2] | Potency [3] | max response [4] -0.371% | Potency [6] | Potency [7] | Potency [8] | Potency [9]

COc1c(N2C[C@@H]3CCCN[C@@H]3C2)c(F)cc2c(=O)c(C(=O)O)cn(C3CC3)c12
inactive: Potency [1] | Potency [3] | Potency [5] | Potency [6] | Potency [7] | Potency [8] | Potency [9]

Cc1cnc(NS(=O)(=O)c2ccc(N)cc2)nc1
inactive: Potency [1] | max response [4] 2.61% | Potency [6] | Potency [7] | Potency [8] | Potency [9]

CC(=O)c1ccccc1O
inactive: Potency [1] | Potency [2] | Potency [3] | Potency [6] | Potency [7] | Potency [8] | Potency [9]

C1OCOCO1
inactive: Potency [1] | Potency [2] | Potency [3] | Potency [5] | Potency [6] | Potency [7] | Potency [8] | Potency [9]

OC(CCN1CCCCC1)(c1ccccc1)C1CC2C=CC1C2 (configuration not stated)
inactive: Potency [1] | Potency [2] | max response [4] -10.3% | Potency [5] | Potency [6] | Potency [7] | Potency [8] | Potency [9]

CC(C)CCCC(C)N (configuration not stated)
inactive: Potency [1] | Potency [3] | max response [4] 5.83% | Potency [6] | Potency [7] | Potency [8] | Potency [9]

CCCCCCCCCCCCN(CCCCCCCCCCCC)CCCCCCCCCCCC
inactive: Potency [1] | Potency [2] | max response [4] 0.0553% | Potency [5] | Potency [6] | Potency [7] | Potency [8] | Potency [9]

CCCCC(CC)COC(=O)c1ccccc1O (configuration not stated)
inactive: Potency [1] | Potency [2] | Potency [3] | max response [4] 0.0024% | Potency [6] | Potency [7] | Potency [8] | Potency [9]

CCCCCCCCCCCC
inactive: Potency [1] | Potency [2] | max response [4] 0.33% | Potency [5] | Potency [6] | Potency [7] | Potency [8] | Potency [9]

N=C(N)c1ccc2cc(OC(=O)c3ccc(N=C(N)N)cc3)ccc2c1
inactive: Potency [1] | Potency [3] | max response [4] 1.38% | Potency [5] | Potency [6] | Potency [7] | Potency [8] | Potency [9]

NCCCNCCSP(=O)(O)O
inactive: activity change, negative = cytotoxic [1] 0.256% [at 6.97 µM] | viability change, negative = cytotoxic [3] 0.144% [at 6.97 µM] | max response [4] 3.52% | activity change [5] -8.68% [at 6.97 µM, stronger effect = higher value] | cytotoxicity increase [6] -2.65% [at 6.97 µM] | activity change, negative = cytotoxic [7] 1.78% [at 6.97 µM] | cytotoxicity [8] -8.81% [at 6.97 µM] | cytotoxicity increase [9] -11.2% [at 6.97 µM]

COCCc1ccc(OCC(O)CNC(C)C)cc1 (configuration not stated)
inactive: Potency [1] | Potency [3] | max response [4] 1.31% and -8.11% | Potency [5] | Potency [6] | Potency [7] | Potency [8] | Potency [9]

CCn1nc(C(=O)O)c(=O)c2cc3c(cc21)OCO3
inactive: Potency [1] | Potency [2] | Potency [3] | Potency [5] | Potency [6] | Potency [7] | Potency [8] | Potency [9]

CC[N+](C)(C)c1cccc(O)c1
inactive: Potency [1] | Potency [2] | Potency [3] | Potency [5] | Potency [6] | Potency [7] | Potency [8] | Potency [9]

CCN(CC)CCNC(=O)c1cc(S(C)(=O)=O)ccc1OC
inactive: Potency [1] | Potency [2] | Potency [3] | max response [4] 3.02% | Potency [6] | Potency [7] | Potency [8] | Potency [9]

O=c1n(CCO)c(=O)n(CCO)c(=O)n1CCO
inactive and 38.9 µM (active): Potency [6] | Potency [8]
inactive: Potency [1] | Potency [2] | Potency [3] | max response [4] -3.8% and 5.95% | Potency [7]
inactive and 43.6 µM (active): Potency [9]
